The list is not random: actives were taken first. Their share in the collection is about 18%.
TDP1 block – qHTS Assay for Inhibitors of Tyrosyl-DNA Phosphodiesterase (TDP1); AID 485290, 2010; 350,000 tested, 0.28% active; Potency, µM (doses to about 130 µM), actives largely listed as inhibitors; recombinant TDP1, AlphaScreen DNA substrate cleavage; Tyrosyl-DNA phosphodiesterase 1 (Homo sapiens), Q9NUW8; further: nearly all actives have a fitted effect of over 40% in size
Target sequence (Q9NUW8 whole entry, looked up): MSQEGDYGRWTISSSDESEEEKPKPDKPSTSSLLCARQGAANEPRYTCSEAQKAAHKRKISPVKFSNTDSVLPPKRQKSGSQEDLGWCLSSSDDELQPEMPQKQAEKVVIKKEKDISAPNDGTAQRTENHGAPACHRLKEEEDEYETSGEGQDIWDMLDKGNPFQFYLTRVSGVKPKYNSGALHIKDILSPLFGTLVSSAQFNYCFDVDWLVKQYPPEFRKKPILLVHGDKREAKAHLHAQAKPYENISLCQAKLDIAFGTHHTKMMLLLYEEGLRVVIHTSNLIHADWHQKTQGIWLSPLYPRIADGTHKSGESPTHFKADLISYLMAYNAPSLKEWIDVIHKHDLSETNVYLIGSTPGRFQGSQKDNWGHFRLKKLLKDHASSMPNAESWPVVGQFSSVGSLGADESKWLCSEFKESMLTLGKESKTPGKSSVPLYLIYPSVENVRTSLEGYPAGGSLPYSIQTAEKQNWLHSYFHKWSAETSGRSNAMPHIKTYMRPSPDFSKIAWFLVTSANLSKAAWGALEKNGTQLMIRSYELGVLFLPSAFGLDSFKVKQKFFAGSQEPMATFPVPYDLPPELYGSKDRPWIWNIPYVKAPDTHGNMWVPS
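Tdp1 1 nM final; 15 min RT w/ cpd; substrate 15 nM, 5 min; beads 10 ug/ml, 10 min; AlphaScreen read. Neg ctrl: no enzyme.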
CtBP-E1A inh – qHTS Assay for Inhibitors of the CtBP/E1A Interaction; CtBP / adenovirus E1A interaction (AlphaScreen); AlphaScreen GST-E1A/His-CtBP binding, 1536-well; hits give low values; activity change, % (test concentration not listed); 340,000 tested, 0.49% active; in the data active means activity change below about -65%; inconclusive means mostly about -30% to -63%
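In 5 uL wells, 23 nL compound meets equimolar GST-E1A and His-CtBP (5X stock 125 nM each) for 2 h, 37 °C. Beads (5X, 50 ug/mL) then 1 h, 37 °C, dark.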
IL-1B inflam inh – qHTS for Inhibitors of Inflammasome Signaling: IL-1-beta AlphaLISA Primary Screen. THP-1 LPS/ATP IL-1B secretion, AlphaLISA, 16 h; hits give low values. activity change, % at 57.5 µM. 360,000 tested, 4.7% active; in the data active means activity change below about -50%; inconclusive means mostly about -30% to -49%
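Secreted IL-1B measured by AlphaLISA bead assay after 16 h compound exposure of THP-1 cells; compounds (final up to 57.5 uM) added 1 h before LPS (250 ng/mL) and ATP (1.25 mM) stimulation; lower signal means less secretion.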
Six1-Eya2 blk – qHTS Assay for Inhibitors of the Six1/Eya2 Interaction; Homeobox protein SIX1 (Homo sapiens) + Protein phosphatase EYA2 (Homo sapiens), …; AlphaScreen GST-Six1/His-Eya2 binding, biochemical; hits give low values; activity change, % (no concentration beside the values); 360,000 tested, 0.56% active; in the data active means activity change below about -65%; inconclusive means mostly about -30% to -63%
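AlphaScreen luminescence read after one hour at 37 °C in darkness. Pin-transferred compounds met GST-Six1 and His-Eya2 protein (5X stock 250 nM/500 nM) plus glutathione donor and Ni-chelate acceptor beads (5X, 50 ug/mL).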
TDP1 cell CPT – qHTS for Inhibitors of human tyrosyl-DNA phosphodiesterase 1 (TDP1): qHTS in cells in presence of CPT; AID 686979, 2013; Potency, µM (series often up to 46.2 µM), usual class: inhibitors; 420,000 tested, 12% active; chicken DT40 Tdp1-/-;hTDP1 cells + 20 nM CPT, ATP luminescence, 48 h; further: nearly all actives have a fitted effect of over 55% in size
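Chicken DT40 Tdp1-/- cells stably complemented with human TDP1 were seeded at 400 cells/well in medium containing 20 nM camptothecin, exposed to pin-transferred compounds, and grown at 37 °C for at least 48 hr. Viability was read as ATP luminescence.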
DT40 TDP1 no CPT – qHTS for Inhibitors of human tyrosyl-DNA phosphodiesterase 1 (TDP1): qHTS in cells in absence of CPT; DT40 Tdp1-/- hTDP1 cells, no CPT, ATP luminescence, 48 h; Potency, µM (titrated, usually from 46.2 µM), hits mostly inhibitors; 420,000 tested, 15% active; AID 686978, 2013; further: nearly all actives have a fitted effect of over 55% in size
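Chicken DT40 Tdp1-/- cells stably complemented with human TDP1 were seeded at 400 cells/well with DMSO in place of 20 nM camptothecin. After compound pinning, cells grew at least 48 hr at 37 °C; viability read by CellTiter-Glo luminescence.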
A number is an active result; 0 = inactive; ? = inconclusive; - = no result shown; [ ] = remark or other dose. Unless noted, the call rests on the fitted dose curve; in most records, active means well fitted curve in the direction sought with a large enough effect; inconclusive means small, poorly fitted or top-dose-only effect, or another doubt; inactive means no such curve, though single readings can be large; an effect the other way counts as inactive or inconclusive.

SMILES	TDP1 block	CtBP-E1A inh	IL-1B inflam inh	Six1-Eya2 blk	TDP1 cell CPT	DT40 TDP1 no CPT
OCCC1CN(CC(c2ccccc2)c2ccccc2)CCN1C1CCCC1 (configuration not stated)	0	0	0	0	?	18.4µM
Cc1ccccc1OC1CCN(C(=O)C2CCC(=O)N(C3CCCC3)C2)CC1 (configuration not stated)	0	-	0	0	?	14.6µM
CC1(C)Cc2ccccc2-c2nc(NCCO)n(-c3ccccc3)c(=O)c21	0	0	0	0	18µM	18µM
Cc1ccc(Cl)cc1-c1cc(C(=O)NCc2ccc(C(F)(F)F)cc2)[nH]n1	-	0	0	0	21µM	16µM
COc1ccc(C(=O)C=Cc2ccc3c(c2)OCO3)cc1OC	-	0	0	0	0	?
COC(=O)c1ccc(Oc2cc(C)nc(-n3nc(C)cc3C)n2)cc1	0	0	0	0	0.731µM	0.581µM
COc1ccccc1C1OC(c2cccc([N+](=O)[O-])c2)=NN1C(C)=O (configuration not stated)	0	0	0	0	0	0
CCN(CC)C(=O)[C@H]1CC(CC(=O)NCCC2=CCCCC2)C(=O)N2CCc3c([nH]c4ccccc34)[C@]12C (some centres not stated)	0	0	0	0	23µM	23µM
Cc1ccc2occ(/C=C/C(=O)O)c(=O)c2c1	0	0	0	0	0	?
COc1cc(C(C[N+](=O)[O-])c2c(C)cc3ccccn23)ccc1O (configuration not stated)	0	0	-97	0	8.2µM	13µM
COc1ccc(N=c2cc(-c3ccc(O)cc3)oc3ccccc23)cc1	0	0	-98	?	?	?
COCCNC(=O)c1c[nH]c2ccc(OC)cc2c1=O	0	0	0	0	0	0
C[C@H](c1ccccc1)N1C[C@@H](COCc2ccccc2)Oc2cc(N3CC[C@H](N(C)C)C3)ccc2S1(=O)=O	-	0	0	?	?	16µM
Cc1cc2nc(-c3ccc(SCC(=O)Nc4ccc(S(=O)(=O)N5CCCC5)cc4)nc3)[nH]c2cc1C	0	0	0	0	0	13µM
Cc1cc(C)c(OCC(=O)N/N=C/c2ccc3c(c2)OCO3)c(C)c1	0	0	0	0	2.9µM	5.8µM
CCn1cc(Cl)c(C(=O)Nc2ccc(OC)c(OC)c2)n1	0	0	0	0	0	0
CC(C)(C)N(NS(=O)(=O)c1ccc(F)cc1)c1ccccc1	-	0	0	0	0	0
N=C(N)SCC1=CCS(=O)(=O)C1	-	-	0	0	0	0
CCN(CC(=O)NCc1ccc(F)cc1)C(=O)c1ccc(C)o1	0	0	0	0	0	0
Cc1cccc(Cn2c(-c3ccc[nH]c3=O)nc3ccccc32)c1	-	-	0	0	?	20.6µM
O=C(COC(=O)/C=C/c1ccc([N+](=O)[O-])cc1)NCc1cccs1	0	0	0	0	0	0
Nc1nc(N)c2cc(Sc3cccc(C(F)(F)F)c3)ccc2n1	-	0	?	0	9.2µM	1.3µM
COc1ccc(-c2noc(CCC(=O)Nc3cccc(C)c3C)n2)cc1OC	0	-	-	-	?	?
Cc1cc(F)ccc1NC(=O)C1CCCN(c2nnc(-n3c(C)ccc3C)s2)C1 (configuration not stated)	0	-	-	-	21µM	16µM
NC(C(=O)O)C(O)C(=O)O (configuration not stated)	0	-	-	-	0	0
SMILES	TDP1 block	CtBP-E1A inh	IL-1B inflam inh	Six1-Eya2 blk	TDP1 cell CPT	DT40 TDP1 no CPT
C=CCSc1[nH]c(=O)cc(C)c1C(N)=O	0	0	0	0	0	0
N=c1c2c(-c3ccccc3)c(-c3ccccc3)oc2ncn1CCN1CCOCC1	0	0	?	0	?	16µM
CCN(CC)S(=O)(=O)c1ccc2nc(NC(=O)c3ccccc3OC)sc2c1	0	-	-	-	?	5.2µM
CCOc1ccc(NC(=O)c2cnn3c2NC(c2cccc(OC)c2)=CC3c2ccccc2)cc1 (configuration not stated)	0	-	-	-	20.6µM	20.6µM
Cc1ccc(OCCCCCN2CCOCC2)cc1	-	0	0	0	0	0
O=C(N/N=C/C=C/c1ccco1)c1ccccc1Cl	0	0	0	0	?	16µM
COc1ccc(NC(=O)c2cccc(S(=O)(=O)N3CCCCC3)c2)c(OC)c1	0	0	0	0	?	0
O=[N+]([O-])c1ccc2c([N+](=O)[O-])ccc3c2c1CC3	-	0	?	0	18.4µM	18.4µM
COc1cccc2c1-c1c(O)cccc1C2=O	-	-	0	0	0	0
CCOC(=O)C1CCCN(C(=O)c2ccccc2OC(F)(F)F)CC1 (configuration not stated)	-	0	0	0	0	0
COc1ccc(-n2c(CCc3ccccc3)nnc2SCC(=O)NCc2ccccc2)cc1	0	0	-51.8	0	?	?
COc1cccc(C2C(C(=O)Nc3ccccc3)=C(C)Nc3nc(-c4ccccc4)nn32)c1OC (configuration not stated)	-	-	-	-	16.4µM	?
CC(=O)c1ccc(NC(=O)CSC2=Nc3ccccc3N=C(c3ccc(F)cc3)C2)cc1	0	-	-	-	16.4µM	9.2µM

High-throughput results from PubChem.
